Bioassay records from PubChem.
sEH inhibitor = blocks human soluble epoxide hydrolase activity; P34913; inhibition, % at 2 µM; 0.34% of 91,000 active; recombinant human sEH enzymatic activity assay; AID 707; in the data active = inhibition above about 80%
CYP2C9 inh = human CYP2C9 inhibition; CYP2C9 Supersomes, luciferin-H conversion, luminescence; inhibition, % at 5 µM; 20% of 96,000 active; AID 777;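 active = blocking of liver enzyme CYP2C9 beyond about 50% at 5 µM, limit read from the data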
CYP2C19 inh = inhibitors of human CYP2C19; P33261; CYP2C19 Supersomes, luciferin-H EGE luminescence, 30 min; inhibition, % at 5 µM; 21% of 96,000 active;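 active = CYP2C19 inhibition above a set limit at 5 µM in the primary screen, cut at about 50% in these data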;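 also: plate controls were negative control wells for no effect and 2.5 mM tranylcypromine positive control for full effect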
Target sequence (P33261 whole entry, looked up): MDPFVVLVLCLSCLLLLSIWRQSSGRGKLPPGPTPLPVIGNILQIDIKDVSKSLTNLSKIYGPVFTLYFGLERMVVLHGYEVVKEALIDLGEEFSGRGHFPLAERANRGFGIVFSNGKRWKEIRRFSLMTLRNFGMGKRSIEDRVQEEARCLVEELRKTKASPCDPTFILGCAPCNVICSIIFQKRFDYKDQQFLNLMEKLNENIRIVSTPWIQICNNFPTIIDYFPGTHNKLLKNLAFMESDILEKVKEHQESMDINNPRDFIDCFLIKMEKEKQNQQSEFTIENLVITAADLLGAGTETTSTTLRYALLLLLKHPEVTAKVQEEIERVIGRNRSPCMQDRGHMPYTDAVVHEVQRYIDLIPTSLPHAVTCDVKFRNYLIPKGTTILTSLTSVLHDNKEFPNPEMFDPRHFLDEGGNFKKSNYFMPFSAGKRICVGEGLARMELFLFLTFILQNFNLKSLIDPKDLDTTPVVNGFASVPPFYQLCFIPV
CYP2C19 act = activators of human cytochrome P450 2C19. P33261. recombinant CYP2C19, luciferin-H EGE luminescence; hits give high values; 0 = fully inhibited enzyme, 1 = untreated enzyme. activation factor at 5 µM. 96,000 tested, under 10 active;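 active = activation factor of at least 2 at 5 µM in the primary screen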;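 also: 0 = wells with 2.5 mM tranylcypromine and 1 = vehicle-only wells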
sEH act = soluble epoxide hydrolase (human) activation; P34913; purified human sEH enzymatic activity, activator screen; activation, % at 2 µM; 0.04% of 91,000 active; AID 717; in the data active = activation above about 37%
CYP2C9 act = CYP2C9 (human) activation. P11712. recombinant CYP2C9, luciferin-H conversion, luminescence; hits give high values; factor 1 = untreated enzyme, 0 = blocked. activation factor at 5 µM. 1.4% of 96,000 active;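 active = activation factor of 2 or more for CYP2C9 at a 5 µM dose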;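 also: 0 = sulfaphenazole-blocked wells and 1 = vehicle-only wells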
* = called active by the depositor; nt = no result shown. Only some compounds are listed: those with a hit (about 27% of all), similar ones and a draw of the others.

SMILES	sEH inhibitor	CYP2C9 inh	CYP2C19 inh	CYP2C19 act	sEH act	CYP2C9 act
CN1CCN(CC#CC2(O)CCCCC2)CC1	-13	-10	-6	1.1	12	1.1
CC(C)CNS(=O)(=O)c1ccc(S(=O)(=O)N2CCCN(Cc3ccccc3)C2)cc1	14	28	50*	0.5	-12	0.7
COc1ccccc1CNC(=O)C1CCN(C(=O)N(C)C)CC1	3	-40	-10	1.1	0	1.4
COCCSc1nc2sc3c(c2c(=O)n1-c1ccccc1)CCN(C)C3	-2	33	98*	0	3	0.7
Cc1ccc(OCC(=O)NN2C(=O)c3ccccc3C2=O)c(C)c1	6	13	36	0.6	-4	0.9
C=CCSc1nnc(-c2c[nH]c3ccccc23)n1CC	nt	-10	79*	0.2	nt	1.1
Cc1c(S(=O)(=O)Nc2ccc3c(c2)OCCO3)c(=O)n(C)c(=O)n1C	-29	10	23	0.8	28	0.9
COC(=O)c1ccccc1NC(=O)CSc1ccccc1	nt	-28	95*	0	nt	1.3
Cc1csc(Sc2ccc([N+](=O)[O-])cc2C(=O)OCC(=O)NC(=O)NC(C)(C)C)n1	9	72*	19	0.8	-8	0.3
O=C(Nc1ccccc1C(=O)OC1CCOC1=O)c1ccco1 (stereo unspecified)	4	12	0	1	-2	0.9
CCCC(NC(=O)CNC(=O)C(C)(C)C)C(=O)O (stereo unspecified)	7	-11	-5	1.1	-4	1.1
O=S(=O)(Nc1cccnc1)c1cccc(Cl)c1	-9	15	23	0.8	7	0.8
COc1ccc(N(CC(=O)N2CCc3ccccc3C2)S(C)(=O)=O)cc1	2	1	18	0.8	-2	1
COc1ccc(NC(=O)CN(C2CCCCC2)S(C)(=O)=O)cc1OC	-12	35	50*	0.5	12	0.7
Cc1ccc(Nc2nc(N)nc(CN3CCN(Cc4ccc5c(c4)OCO5)CC3)n2)cc1	2	44	52*	0.5	2	0.6
c1ccc2c(c1)[nH]c1c(N3CCC4(CC3)OCCO4)ncnc12	-17	38	68*	0.3	19	0.6
Cc1occc1-c1nnc(SCC(=O)N2CCOCC2)n1CCc1ccccc1	11	-4	-5	1	-13	1
CCOC(=O)Cc1csc(NC(=O)CN(C)S(=O)(=O)c2cccc3cccnc23)n1	-2	92*	90*	0.1	6	0.1
Cc1c(C(=O)N2CCC(C)CC2)sc2ncnc(N(C)c3ccccc3)c12	20	nt	nt	nt	-19	nt
CCC1Oc2ccc(C)cc2N(CC(=O)NCCC2=CCCCC2)C1=O (stereo unspecified)	nt	25	99*	0	nt	0.7
O=C(CN(Cc1ccco1)S(=O)(=O)c1cccs1)Nc1ccccc1C(F)(F)F	nt	79*	90*	0.1	nt	0.2
COC(=O)c1cc(C#N)c(Oc2ccccc2OC)nc1C	-14	52*	72*	0.3	16	0.5
COc1ccc(S(=O)(=O)N2CCC(C(=O)N3CCCC3)CC2)cc1Cl	1	22	89*	0.1	2	0.8
O=C(NCc1ccccn1)C1CCCN(S(=O)(=O)c2ccccc2)C1 (stereo unspecified)	2	1	-7	1.1	-1	1
CCc1ccc(-c2nc(CN3CCC(C(=O)NCc4ccco4)CC3)c(C)o2)cc1	0	22	11	0.9	2	0.8
SMILES	sEH inhibitor	CYP2C9 inh	CYP2C19 inh	CYP2C19 act	sEH act	CYP2C9 act
O=C(CN1C(=O)c2ccccc2C1=O)OCN1C(=O)c2ccccc2C1=O	2	nt	nt	nt	-1	nt
COc1cccc(NC(=S)NNC(=O)c2ccccc2OC(F)F)c1	1	64*	29	0.7	2	0.4
CC(NC(=O)Cc1ccc(F)cc1)C(c1cccs1)N1CCN(C)CC1 (stereo unspecified)	7	nt	nt	nt	-4	nt
CS(=O)(=O)Nc1ccc(C(=O)NC2CCCC2)cc1	-1	0	-9	1.1	0	1
Cc1nnc(SCC(=O)n2c3c(c4ccccc42)CCCC3)s1	-21	-31	34	0.7	17	1.3
CCCCCOP(=O)(OCCCCC)C1(NS(=O)(=O)c2ccccc2)C=CC(=O)c2ccccc21 (stereo unspecified)	8	56*	8	0.9	-11	0.4
COCC(C)NC(C(=O)Nc1ccc(C)c(Cl)c1)c1ccccc1 (stereo unspecified)	3	86*	86*	0.1	-5	0.1
Cc1ccc(C)c(OCC(=O)Nn2c(C)nc3ccccc3c2=O)c1	15	78*	5	0.9	-12	0.2
Fc1ccccc1OCCCN1CCOCC1	nt	-29	6	0.9	nt	1.3
Cc1ccc(S(=O)(=O)N/N=C\c2ccc3c(c2)OCO3)cc1	-7	75*	59*	0.4	10	0.3
O=C(NCCN1C(=O)CSC1=O)c1ccccc1	-17	-14	-1	1	15	1.1
COc1cccc(NC(=O)CCc2nc(-c3ccccc3F)no2)c1	-8	60*	26	0.7	7	0.4
O=C(Nc1ccc(Cl)cc1)N(Cc1cccnc1)Cc1ccco1	25	90*	100*	0	-23	0.1
Nc1cccc(-n2nncc2-c2ccc(Cl)cc2)c1	9	16	77*	0.2	-10	0.8
O=C(NCCc1ccc(Cl)cc1)C1CCN(S(=O)(=O)c2cccs2)CC1	28	79*	84*	0.2	-27	0.2
O=C(CSc1nc2ccccc2s1)Nc1nccs1	-12	19	53*	0.5	15	0.8
O=C1c2ccccc2C(=O)c2c1cccc2N1CCOCC1	-7	50	47	0.5	8	0.5
COc1cccc(-c2nnc(SCC(=O)N3CC(C)CC(C)C3)o2)c1 (stereo unspecified)	2	-17	65*	0.4	-1	1.2
O=C(CSc1n[nH]c(-c2cccs2)n1)N1CCN(S(=O)(=O)c2ccccc2)CC1	9	51*	32	0.7	-7	0.5
CC(=O)c1cccc(NC(=O)NC2CCCCC2)c1	69	2	7	0.9	-69	1
CCOC(=O)Cn1cc(/C=N/NC(=O)c2ccc(C#N)cc2F)c2ccccc21	11	75*	22	0.8	-10	0.3
Cc1cc2oc(C(=O)N(Cc3ccco3)C3CCS(=O)(=O)C3)cc(=O)c2cc1Cl (stereo unspecified)	3	22	-8	1.1	-3	0.8
CCOc1ccc2c(C)c(C(=O)O)oc2c1OCC	-15	-14	-6	1.1	18	1.1
O=C(c1cccnc1)N1CCN(S(=O)(=O)c2ccc(Cl)cc2)CC1	12	nt	nt	nt	-11	nt
Cc1csc2nc(=O)c3ccccc3n12	-3	2	2	1	6	1
Cc1ccccc1CSc1nnc(-c2ccco2)n1Cc1ccco1	-11	10	66*	0.3	13	0.9
CCOC(=O)c1nnn(-c2nonc2N)c1COc1cc(C)c(Cl)c(C)c1	1	3	-8	1.1	1	1
CCOC(=O)/C=C1\SCC(=O)N1CC(=O)NC12CC3CC(CC(C3)C1)C2	9	13	19	0.8	-6	0.9
